# Screening data deposited in PubChem by National Center for Advancing Translational Sciences (NCATS).
# Shiga inhibitor = A qHTS for Small Molecule Inhibitors of Shiga Toxin; Vero cells, Shiga toxin protein synthesis inhibition reporter; inhibition, % at 38.7 µM; actives 9.2% (n = 290,000); AID 2315, 2010; in the data active = inhibition mostly above about 28%, no sharp cut-off; inactive = mostly below about 43%; note: 0% is about no effect
# AmpC inh no detg = qHTS Inhibitors of AmpC Beta-Lactamase (assay without detergent); AmpC nitrocefin hydrolysis, absorbance 480 nm, 0.0001% Triton; actives 0.52% (n = 330,000); Potency, µM (titrated, usually from 57.1 µM), inactives show at the highest dose activity change, negative = inhibition, most hits filed as inhibitors; AID 485341, 2010;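 note: potency is the fitted concentration of half-maximal effect; plate controls were no compound for no effect and no enzyme for full effect; nearly all actives have a fitted effect of over 20% in size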
# Target sequence (P00811 whole entry, looked up): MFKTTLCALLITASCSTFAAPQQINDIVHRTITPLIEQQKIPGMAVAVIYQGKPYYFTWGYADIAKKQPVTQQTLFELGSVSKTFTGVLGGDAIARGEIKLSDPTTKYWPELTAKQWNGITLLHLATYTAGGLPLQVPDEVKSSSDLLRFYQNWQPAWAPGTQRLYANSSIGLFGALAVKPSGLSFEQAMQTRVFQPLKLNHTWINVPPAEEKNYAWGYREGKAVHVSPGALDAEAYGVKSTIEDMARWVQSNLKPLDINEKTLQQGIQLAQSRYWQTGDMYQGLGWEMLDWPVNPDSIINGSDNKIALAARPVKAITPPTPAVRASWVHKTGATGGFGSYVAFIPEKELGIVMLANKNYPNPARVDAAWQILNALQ
#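 20 mM phosphate pH 7.0 + 0.01% (detergent screen) or 0.0001% Triton X-100; 5.3 nM AmpC reagent; cpd preinc 15 min RT; nitrocefin (800 uM stock) to start; A480 q20 s × 4 min; Activity was normalised to no-enzyme and no-compound control wells.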
# AMA1-RON2 inh = qHTS for Inhibitors of AMA1-RON; Towards Development of Antimalarial Drug Lead: Primary Screen. Plasmodium falciparum AMA1 (3D7) - RON2 peptide interaction. AlphaScreen AMA1-biotinylated RON2 peptide binding. Potency, µM (titrated, usually from 58.2 µM), inactives show at the highest dose activity change, negative = inhibition, actives largely listed as inhibitors. actives 0.2% (n = 360,000). AID 720542, 2013;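 note: potency is the fitted concentration of half-maximal effect; 0% = vehicle wells and -100% = peptide control; nearly all actives have a fitted effect of over 45% in size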
#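 AMA1 (3D7) with his tag at 25 nM final met compounds first, then biotinylated RON2 peptide at 25 nM; detection used donor plus acceptor beads, 10 µg/mL apiece, read by AlphaScreen after 30 min at room temperature.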
# Cycloheximide cs = Cycloheximide Counterscreen for Small Molecule Inhibitors of Shiga Toxin. AID 2314, 2010. max response, %. cell reporter, cycloheximide protein synthesis inhibition counterscreen. actives 12% (n = 300,000); in the data active = max response mostly above about 13%, no sharp cut-off; inactive = mostly below about 14%; note: read at 38.3 µM for the half of the compounds with a filed dose; 0% is about no effect
# SARS PLpro yeast-1 = qHTS of Yeast-based Assay for SARS-CoV PLP; Potency, µM (titrated, usually from 32.9 µM), for the others: at the highest dose activity, positive = growth rescue, hits mostly activators; actives 0.19% (n = 330,000); AID 485353, 2010; S. cerevisiae expressing SARS-CoV PLpro, growth rescue; calls by dose curve; note: potency is the fitted concentration of half-maximal effect; 0% is about no effect; nearly all actives have a fitted effect of over 55% in size
# AmpC inh detg = qHTS Inhibitors of AmpC Beta-Lactamase (assay with detergent); P00811; AmpC hydrolysis of nitrocefin, absorbance 480 nm, 0.01% Triton; Potency, µM (highest dose often 114 µM), inactives show at the top dose activity change, negative = inhibition, most hits filed as inhibitors; actives 0.041% (n = 370,000);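 note: potency is the fitted concentration of half-maximal effect; 0% = no-compound wells and -100% = no-enzyme wells; nearly all actives have a fitted effect of over 25% in size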
#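 AmpC (5.3 nM in the dispensed reagent) in 20 mM phosphate pH 7.0 with 0.01% (detergent screen) or 0.0001% Triton X-100 was preincubated with compounds for 15 min at room temperature. Nitrocefin was then added from an 800 uM solution, and hydrolysis was followed at 480 nm.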
# SARS PLpro yeast-2 = qHTS of Yeast-based Assay for SARS-CoV PLP: Hit Validation. shares compounds with SARS PLpro yeast-1. AID 652038, 2013. actives 19% (n = 1,000). calls only. yeast expressing SARS-CoV PLpro, growth phenotype rescue; call rule not given here
# * marks the source's active call; other numbers are inactive results; i = inactive; ? = inconclusive; / = no result shown; + = active, no number; [ ] = dose if it differs, or a comment. The entries come from a sample that favours hits as a whole. Unless noted, calls come from the whole dose curve; as a rule, active = well fitted curve in the direction sought with a large enough effect; inconclusive = small, poorly fitted or top-dose-only effect, or another doubt; inactive = no such curve, though single readings can be large; an effect the other way counts as inactive or inconclusive.
SMILES,Shiga inhibitor,AmpC inh no detg,AMA1-RON2 inh,Cycloheximide cs,SARS PLpro yeast-1,AmpC inh detg,SARS PLpro yeast-2
O=C(N/N=C/c1ccc(Br)cc1)c1ccccc1-n1cccc1,-11,-28%,-19%,-2,-12%,-2%,/
CCC(C)C(NC(=O)OC(C)(C)C)C(=O)NC1COC2CC(n3ccc(=O)[nH]c3=O)OC12 (stereo not given),8,/,/,-6,/,/,/
CCOC(=O)N1CCN(C(=O)COc2cccc3c2CCN(CC)C3=O)CC1,-8,-1%,13%,-5,3%,0%,/
CN(CC1CCCO1)S(=O)(=O)c1ccc(C(=O)Nc2ccc(S(N)(=O)=O)cc2)cc1 (stereo not given),-18,-6%,-5%,0,0.4µM*,3%,i
Cc1ccc(N=C2NC(=O)/C(=C\c3cccs3)S2)cc1C,72*,-28%,-29%,28*,?,?,i
CC1CC(C)CC(C)C(O)C(C#N)=CC=CCC(C2CCCC2C(=O)O)OC(=O)CC(O)C(C)C1 (stereo not given),/,/,12%,/,/,/,/
CCN1CCN(CCNC(=O)c2ccc(/C=C3\Sc4ccccc4N(Cc4ccccc4F)C3=O)cc2)CC1,-20,128%,0%,-7,0%,-7%,/
CCOc1ccc(-c2c(C(=O)N/N=C/c3ccc(OC)cc3)nnn2-c2nonc2N)cc1,-3,-17%,15%,-1,20µM*,-10%,i
COc1ccc2c(c1OC)C(=O)N(c1ccc(C)cc1)C2=O,15,-7%,-17%,14,0%,1%,/
Cc1[nH]n(-c2cccc3ccccc23)c(=O)c1/C=N/NC(=O)c1cccc([N+](=O)[O-])c1,16,?,103%,-2,?,-10%,+
Cc1ccc(C(C(=O)NC2CCCC2)N2CCCC(C)C2)cc1 (stereo not given),1,2%,-3%,-3,5%,?,/
O=C(Nc1ccc(Cl)c(S(=O)(=O)N2CCCCC2)c1)c1ccncc1,/,1%,0%,/,5µM*,-12%,i
Cc1nc2ccc(NC(=O)c3ccc(S(=O)(=O)N(C)c4ccccc4)cc3)cc2s1,-3,-6%,-16%,7,-2%,?,/
C=CCOC(=O)C1=C[C@@H](c2ccc(C(F)(F)F)cc2)C[C@@H](OCCCCO)O1,/,/,-2%,/,/,/,/
CCCC(C)NC(=O)Cc1ccccc1 (stereo not given),10,-14%,-5%,-1,0%,1%,/
Cc1onc(-c2ccccc2)c1C(=O)NC(=S)NNC(=O)c1ccc(O)cc1O,11,-49%,-22%,-2,14µM*,1%,+
CC(C)(C)C1=C(C#N)C(c2cccnc2)C(C#N)=C(N)O1 (stereo not given),-3,-17%,7%,7,18µM*,-12%,i
Oc1cccc(C(Nc2nccs2)c2ccc3cccnc3c2O)c1 (stereo not given),-5,-42%,-27%,1,0.45µM*,8%,+
CCOc1ccc(C(=O)CCC(=O)NC(CC(C)C)C(=O)OC)cc1 (stereo not given),20,5%,5%,9,0%,-6%,/
CCOC(=O)c1ccc(S(=O)(=O)Nc2nc3cc(S(=O)(=O)NC4=NCCCCC4)ccc3s2)cc1,-5,-51%,3%,-2,3%,-6%,/
COc1ccc(CC(=O)OCC(=O)Nc2cccc(Cl)c2)cc1,4,-31%,-6%,-1,-16%,2%,/
CC(=O)c1cccc(NC(=O)CNC(=O)c2cc3ccccc3o2)c1,-6,-5%,12%,-7,30%,-4%,/
c1ccc(-c2ccc3sccc3n2)cc1,/,/,2%,/,/,/,/
COc1cccc(C(=O)Nc2ccc(NC(=O)C3CCCCC3)nc2)c1,22,-34%,1%,1,2%,-13%,/
CCN(CC)C(=O)c1cccc(NC(=O)C2=COCCO2)c1,/,-4%,3%,/,2.2µM*,3%,i
